Measurements published in PubChem BioAssay (Tox21).
Inconclusive results are not listed. Active and inactive are the calls of the source. Unless noted, calls follow the shape of the dose curve; as a rule, active = well fitted curve in the direction sought with a large enough effect in the repeat runs; inconclusive = weak or mixed curves; inactive = no such curve, though single readings can be large; an effect the other way counts as inactive or inconclusive.

What was measured:
[1] = qHTS assay to identify aromatase inhibitors - cell viability counter screen (AID 743084);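 also: cells stimulated with testosterone during compound exposure; nearly all actives have a fitted effect of over 55% in size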; also: potency is read from the fitted curve at half-maximal effect
[2] = molecular target: Aryl hydrocarbon receptor (Homo sapiens) (UniProt P35869); test: qHTS assay to identify small molecule that activate the aryl hydrocarbon receptor (AhR) signaling pathway (AID 743085); also: nearly all actives have a fitted effect of over 15% in size; also: potency is read from the fitted curve at half-maximal effect;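 as to activation: HG2L7.5c1 human HepG2 liver cells with stably integrated DRE-driven firefly reporter; series mostly up to about 70 µM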
Aryl hydrocarbon receptor (Homo sapiens), sequence (P35869 whole entry, looked up): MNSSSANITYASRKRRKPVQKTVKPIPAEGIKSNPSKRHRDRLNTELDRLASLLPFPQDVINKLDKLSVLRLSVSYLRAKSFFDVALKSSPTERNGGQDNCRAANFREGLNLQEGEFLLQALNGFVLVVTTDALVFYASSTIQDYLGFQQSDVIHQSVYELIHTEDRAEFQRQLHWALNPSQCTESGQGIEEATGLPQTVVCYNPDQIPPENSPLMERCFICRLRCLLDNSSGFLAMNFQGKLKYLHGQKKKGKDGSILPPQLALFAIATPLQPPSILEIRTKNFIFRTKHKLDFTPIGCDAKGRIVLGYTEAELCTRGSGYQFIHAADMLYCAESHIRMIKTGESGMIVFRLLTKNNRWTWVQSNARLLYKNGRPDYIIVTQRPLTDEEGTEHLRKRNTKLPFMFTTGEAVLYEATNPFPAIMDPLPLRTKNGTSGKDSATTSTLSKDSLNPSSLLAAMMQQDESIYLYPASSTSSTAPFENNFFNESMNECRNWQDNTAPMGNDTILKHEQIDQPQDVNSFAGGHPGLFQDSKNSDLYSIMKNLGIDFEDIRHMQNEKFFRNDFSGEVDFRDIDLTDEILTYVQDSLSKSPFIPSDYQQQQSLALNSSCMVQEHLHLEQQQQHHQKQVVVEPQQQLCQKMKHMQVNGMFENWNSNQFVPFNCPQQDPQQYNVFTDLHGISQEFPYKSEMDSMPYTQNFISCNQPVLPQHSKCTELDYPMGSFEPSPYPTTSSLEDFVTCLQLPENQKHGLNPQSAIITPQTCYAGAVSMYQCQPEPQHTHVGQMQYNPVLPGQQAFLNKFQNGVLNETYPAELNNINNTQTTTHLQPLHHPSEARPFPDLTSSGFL
Summary of the method: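 Steps: seed HepG2-AhR-luc cells; allow 5 h at 37C; pin-transfer test compound or vehicle; incubate 24 h at 37C; add viability dye (30 min, 37C) and read fluorescence; add luciferase substrate (30 min, RT) and read luminescence.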

[3] = qHTS assay to identify small molecule that activate the aryl hydrocarbon receptor (AhR) signaling pathway - cell viability counter screen (AID 743086); also: nearly all actives have a fitted effect of over 45% in size; also: potency is read from the fitted curve at half-maximal effect
Summary of the method: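 HepG2-AhR-luc (HG2L7.5c1) cells, 4000/well, treated 24 h at 37 C with compound; viability measured as CellTiter-Fluor fluorescence after 30 min in the same wells as the luciferase read.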

[4] = molecular target: Peroxisome proliferator-activated receptor gamma (Homo sapiens) (UniProt P37231); test: qHTS assay to identify small molecule agonists of the peroxisome proliferator-activated receptor gamma (PPARg) signaling pathway (AID 743094; active = well fitted activation curve with a large enough effect in the signal ratio in the repeat runs, not every such curve was filed as active; the % refers to the signal ratio; also: potency is read from the fitted curve at half-maximal effect)
Peroxisome proliferator-activated receptor gamma (Homo sapiens), sequence (P37231 whole entry, looked up): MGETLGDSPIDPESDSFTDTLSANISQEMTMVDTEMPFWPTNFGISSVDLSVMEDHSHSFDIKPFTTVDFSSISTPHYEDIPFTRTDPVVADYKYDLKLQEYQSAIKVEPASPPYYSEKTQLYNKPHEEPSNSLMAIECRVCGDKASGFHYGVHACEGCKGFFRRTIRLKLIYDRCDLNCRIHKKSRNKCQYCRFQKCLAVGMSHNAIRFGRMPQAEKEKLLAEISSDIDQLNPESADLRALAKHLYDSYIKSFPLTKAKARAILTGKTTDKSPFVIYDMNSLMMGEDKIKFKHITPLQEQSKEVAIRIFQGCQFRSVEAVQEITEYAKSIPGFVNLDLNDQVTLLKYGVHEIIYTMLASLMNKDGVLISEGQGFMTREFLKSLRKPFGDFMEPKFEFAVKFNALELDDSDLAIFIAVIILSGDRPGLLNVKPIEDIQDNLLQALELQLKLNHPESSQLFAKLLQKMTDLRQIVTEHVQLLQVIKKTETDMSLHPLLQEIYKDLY
Summary of the method: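 Fluorescence-based beta-lactamase readout in HEK293H PPARg UAS-bla cells after 17 h compound exposure (37C) and 1 h B/G FRET substrate incubation at room temperature.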

[5] = qHTS assay to identify small molecule antagonists of the peroxisome proliferator-activated receptor gamma (PPARg) signaling pathway - cell viability counter screen (AID 743194); also: nearly all actives have a fitted effect of over 55% in size
Summary of the method: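 Cytotoxicity counter screen in PPARg-bla HEK293H cells, same wells as reporter assay. Compounds plus 50 nM rosiglitazone (final) for 17 h at 37 C, then viability read by CellTiter-Glo luminescence.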

[6] = qHTS assay for small molecule agonists of the antioxidant response element (ARE) signaling pathway (AID 743202; active = well fitted activation curve with a large enough effect in the signal ratio in the repeat runs, not every such curve was filed as active; the % refers to the signal ratio; also: potency is read from the fitted curve at half-maximal effect)
Summary of the method: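 HepG2 ARE-bla reporter line, 2,000 cells/well; 5 h preincubation 37 C/5% CO2; compound (DMSO) 16 h 37 C; B/G FRET substrate 2 h RT; fluorescence intensity.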

[7] = qHTS assay for small molecule agonists of the antioxidant response element (ARE) signaling pathway - cell viability counter screen (AID 743203; calls by dose curve; also: nearly all actives have a fitted effect of over 55% in size)
Summary of the method: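 Parallel cytotoxicity read-out for the ARE-bla screen: HepG2 reporter cells, 16 hrs with compounds, then CellTiter-Glo luminescence.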

[8] = qHTS assay for small molecule activators of the heat shock response signaling pathway - cell viability counter screen (AID 743209); also: nearly all actives have a fitted effect of over 50% in size
Summary of the method: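 To flag cytotoxic compounds, HSE-bla HeLa cells plated at 1500 cells/well were dosed for 5 h at 37 C, followed by the reporter FRET read and then CellTiter-Glo, with luminescence recorded 30 min after reagent addition.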

[9] = qHTS assay for small molecule activators of the heat shock response signaling pathway (AID 743210; active = well fitted activation curve with a large enough effect in the signal ratio in the repeat runs, with a control signal flat, not every such curve was filed as active; the % refers to the signal ratio;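 also: HeLa cells with beta-lactamase reporter driven by heat shock elements; series mostly up to about 63 µM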)
Summary of the method: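 Beta-lactamase reporter read-out: FRET substrate fluorescence after 2.5 h at RT, following 5 h compound treatment at 37 C of HeLa cells carrying HSE-driven bla reporter; quantitative HTS format.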

[10] = qHTS assay to identify small molecule agonists of the peroxisome proliferator-activated receptor delta (PPARd) signaling pathway - cell viability counter screen (AID 743211); also: nearly all actives have a fitted effect of over 55% in size
Summary of the method: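 Viability of GeneBLAzer PPARd UAS-bla HEK293H cells was assessed after 17 h compound incubation at 37C, using CellTiter-Glo reagent added after the reporter read and luminescence recorded 30 min later.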

[11] = qHTS assay to identify small molecule antagonists of the peroxisome proliferator-activated receptor delta (PPARd) signaling pathway - cell viability counter screen (AID 743213); also: nearly all actives have a fitted effect of over 50% in size
Summary of the method: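 HEK293H cells with the PPARd UAS-bla reporter, co-treated 17 h at 37 C with compounds and L165041 (300 nM final), were lysed with CellTiter-Glo. Luminescence indicated viable cell content.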

[12] = molecular target: Bile acid receptor (Homo sapiens) (UniProt Q96RI1); test: qHTS assay to identify small molecule antagonists of the farnesoid-X-receptor (FXR) signaling pathway (AID 743217; active = well fitted inhibition curve with a large enough effect in the signal ratio in the repeat runs, not every such curve was filed as active; the % refers to the signal ratio)
Bile acid receptor (Homo sapiens), sequence (Q96RI1 whole entry, looked up): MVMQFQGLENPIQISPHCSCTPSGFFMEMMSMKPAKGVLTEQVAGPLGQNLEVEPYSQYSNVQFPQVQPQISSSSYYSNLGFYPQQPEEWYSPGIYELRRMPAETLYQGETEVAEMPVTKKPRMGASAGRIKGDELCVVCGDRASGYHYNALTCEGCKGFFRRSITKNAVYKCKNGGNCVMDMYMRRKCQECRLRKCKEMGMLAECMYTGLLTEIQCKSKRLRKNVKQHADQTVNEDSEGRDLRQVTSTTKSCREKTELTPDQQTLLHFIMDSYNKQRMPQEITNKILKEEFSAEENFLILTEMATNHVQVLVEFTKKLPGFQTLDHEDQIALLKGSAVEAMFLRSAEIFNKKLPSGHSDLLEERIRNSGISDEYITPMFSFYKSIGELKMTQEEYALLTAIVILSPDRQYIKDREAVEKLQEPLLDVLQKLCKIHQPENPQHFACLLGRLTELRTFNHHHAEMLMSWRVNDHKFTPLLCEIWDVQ
Summary of the method: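 Quantitative HTS, beta-lactamase reporter format: FXR-UAS-bla HEK 293T cells co-treated 16 h at 37 °C with compounds and 50 uM final chenodeoxycholic acid, then read by B/G FRET fluorescence.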

[13] = qHTS assay to identify small molecule agonists of the farnesoid-X-receptor (FXR) signaling pathway - cell viability counter screen (AID 743218); also: nearly all actives have a fitted effect of over 45% in size
Summary of the method: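 Same-well cytotoxicity check on FXR-UAS-bla HEK 293T cells: 5 h attachment, 16 h compound at 37 C, CellTiter-Glo luminescence read at room temperature after 30 min.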

[14] = molecular target: Bile acid receptor (Homo sapiens) (UniProt Q96RI1); test: qHTS assay to identify small molecule agonists of the farnesoid-X-receptor (FXR) signaling pathway (AID 743220; active = well fitted activation curve with a large enough effect in the signal ratio in the repeat runs, not every such curve was filed as active; the % refers to the signal ratio)
Summary of the method: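 FXR-UAS-bla HEK 293T cells carrying a UAS-driven beta-lactamase reporter were plated for 5 h at 37C/5% CO2, then exposed to DMSO-dissolved Tox21 10K compounds for 16 h at 37C. A LiveBLAzer B/G FRET substrate was loaded for 2 h at room temperature before fluorescence reading.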

[15] = qHTS assay to identify small molecule antagonists of the farnesoid-X-receptor (FXR) signaling pathway - cell viability counter screen (AID 743221; active = well fitted cell-killing curve with a large enough effect in the repeat runs, not every such curve was filed as active; also: nearly all actives have a fitted effect of over 50% in size)
Summary of the method: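 Quantitative HTS of the Tox21 10K library run in parallel with the beta-lactamase reporter read. HEK 293T cells carrying a UAS-driven bla reporter got compound and 50 uM CDCA (final) for 16 h; ATP-based luminescence followed.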

[16] = molecular target: Vitamin D3 receptor (Homo sapiens) (UniProt P11473); test: qHTS assay to identify small molecule agonists of the vitamin D receptor (VDR) signaling pathway (AID 743222; calls by dose curve)
Vitamin D3 receptor (Homo sapiens), sequence (P11473 whole entry, looked up): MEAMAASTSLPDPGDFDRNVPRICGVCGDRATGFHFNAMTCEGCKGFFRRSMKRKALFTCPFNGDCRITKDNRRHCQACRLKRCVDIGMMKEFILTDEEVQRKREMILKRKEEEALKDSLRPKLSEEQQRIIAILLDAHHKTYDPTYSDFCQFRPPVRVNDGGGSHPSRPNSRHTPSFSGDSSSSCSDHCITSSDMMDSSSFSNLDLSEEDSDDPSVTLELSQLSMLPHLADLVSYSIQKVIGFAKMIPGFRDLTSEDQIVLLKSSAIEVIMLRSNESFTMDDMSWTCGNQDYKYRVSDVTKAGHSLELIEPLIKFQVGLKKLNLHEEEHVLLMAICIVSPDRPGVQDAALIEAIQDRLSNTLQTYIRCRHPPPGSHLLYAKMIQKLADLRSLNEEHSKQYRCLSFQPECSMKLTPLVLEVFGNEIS
Summary of the method: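 Using LiveBLAzer B/G FRET detection, agonism was scored in VDR-bla cells exposed overnight (16 h, 37C) to DMSO-dissolved compounds; substrate incubation was 2 h at room temperature.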

[17] = molecular target: Vitamin D3 receptor (Homo sapiens) (UniProt P11473); test: qHTS assay to identify small molecule antagonists of the vitamin D receptor (VDR) signaling pathway (AID 743223; active = well fitted inhibition curve with a large enough effect in the signal ratio in the repeat runs, not every such curve was filed as active; the % refers to the signal ratio)
Summary of the method: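 Fluorescence from LiveBLAzer B/G FRET substrate, read after 2 h at room temperature, reflects beta-lactamase reporter activity in VDR-bla cells treated 16 h at 37C with compounds and agonist 1alpha,25-dihydroxyvitamin D3 (3 nM final).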

[18] = molecular target: Peroxisome proliferator-activated receptor gamma (Homo sapiens) (UniProt P37231); test: qHTS assay to identify small molecule antagonists of the peroxisome proliferator-activated receptor gamma (PPARg) signaling pathway (AID 743191; calls by dose curve; also: series mostly up to about 63 µM; nearly all actives have a fitted effect of over 30% in size)
Summary of the method: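 GeneBLAzer PPARg UAS-bla HEK293H cells, 5 h post-plating, exposed to compounds 17 h at 37C. LiveBLAzer B/G FRET substrate added for 1 h at room temperature; beta-lactamase reporter read by fluorescence intensity.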

[19] = molecular target: Peroxisome proliferator-activated receptor delta (Homo sapiens) (UniProt Q03181); test: qHTS assay to identify small molecule antagonists of the peroxisome proliferator-activated receptor delta (PPARd) signaling pathway (AID 743215; active = well fitted inhibition curve with a large enough effect in the signal ratio in the repeat runs, not every such curve was filed as active; the % refers to the signal ratio;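 also: cells stimulated with agonist L165041 at 300 nM final during compound exposure; series mostly up to about 62 µM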)
Peroxisome proliferator-activated receptor delta (Homo sapiens), sequence (Q03181 whole entry, looked up): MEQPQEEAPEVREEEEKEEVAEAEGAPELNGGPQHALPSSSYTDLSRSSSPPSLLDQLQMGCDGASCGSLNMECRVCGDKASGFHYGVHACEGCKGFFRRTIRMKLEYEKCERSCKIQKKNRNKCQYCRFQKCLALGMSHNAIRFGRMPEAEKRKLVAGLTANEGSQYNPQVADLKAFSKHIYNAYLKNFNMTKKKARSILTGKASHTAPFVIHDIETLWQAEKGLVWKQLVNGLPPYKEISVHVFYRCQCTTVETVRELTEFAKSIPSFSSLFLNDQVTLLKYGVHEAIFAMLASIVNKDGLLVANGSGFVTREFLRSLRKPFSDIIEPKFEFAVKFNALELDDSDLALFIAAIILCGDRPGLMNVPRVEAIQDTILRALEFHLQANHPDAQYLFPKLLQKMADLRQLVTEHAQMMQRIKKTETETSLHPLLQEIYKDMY
Summary of the method: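 Screen format: qHTS, antagonist mode. HEK293H PPARd-bla cells received compound and 300 nM L165041 (final), 17 h, 37 C. Beta-lactamase detected via FRET substrate fluorescence, 2 h, room temperature.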

[20] = molecular target: Peroxisome proliferator-activated receptor delta (Homo sapiens) (UniProt Q03181); test: qHTS assay to identify small molecule agonists of the peroxisome proliferator-activated receptor delta (PPARd) signaling pathway (AID 743212; calls by dose curve)
Summary of the method: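 Read-out: beta-lactamase FRET fluorescence after 2 h room-temperature incubation with LiveBLAzer B/G substrate. Cells were HEK293H carrying a UAS-bla reporter for PPARd, treated at 37 C with DMSO-dissolved compounds.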

Measured: Potency

CC(=O)/C=C/C1C(C)=CCCC1(C)C (stereo not given)
not listed: [18] | [19] | [20]
inactive: all other assays above

Cc1occc1S
not listed: [6] | [7] | [9] | [11] | [12] | [14] | [20]
inactive: all other assays above

CC(C)c1ccccc1C(C)C
not listed: [7] | [9] | [12] | [14]
inactive: all other assays above

CCCCOc1ccc(CC(=O)NO)cc1
inactive: [1] | [2] | [3] | [4] | [18] | [5] | [8] | [9] | [19] | [17]

CN1CCC(OC(c2ccccc2)c2ccccc2)CC1
not listed: [11] | [17] | [18] | [19]
inactive: all other assays above

C=CC(=O)OCCOC(=O)CCC(=O)O
active: [1] 61.1 µM | [4] 54.9 µM
not listed: [6] | [7] | [13] | [20]
inactive: all other assays above

CCCC(=O)OCC
not listed: [6] | [12] | [14] | [20]
inactive: all other assays above

Cc1ccc(O)c([C@H](CCN(C(C)C)C(C)C)c2ccccc2)c1
not listed: [6] | [7] | [10] | [11] | [12] | [14] | [20]
inactive: all other assays above

C=Cc1c(C)c2cc3[nH]c(cc4nc(cc5nc(cc1[nH]2)C(C)=C5CCC(=O)O)C(CCC(=O)O)=C4C)c(C)c3C=C
not listed: [6] | [9] | [10] | [12] | [14] | [17] | [19]
inactive: all other assays above

C=C(C)C(=O)OCCN(C)C
not listed: [6] | [11] | [12] | [14] | [17] | [20]
inactive: all other assays above

O=C(Cl)c1c(Cl)cccc1Cl
not listed: [8] | [12] | [14] | [18] | [20]
inactive: all other assays above

CC(=O)CC(=O)c1ccccc1
not listed: [4] | [12] | [14]
inactive: all other assays above

Cc1cc(C)c(S(=O)(=O)O)cc1N=Nc1cc(S(=O)(=O)O)c2ccccc2c1O
active: [1] 24.3 µM | [3] 27.3 µM
not listed: [6] | [8] | [12] | [14] | [18]
inactive: all other assays above

CCCCCC(CO)CCC (stereo not given)
not listed: [9] | [11] | [12] | [14] | [18] | [20]
inactive: all other assays above

CC(C)(C)c1ccc(OCC2CO2)cc1 (stereo not given)
not listed: [4] | [9] | [11] | [12] | [14] | [18] | [19]
inactive: all other assays above

CC(C)CCCCCCOC(=O)c1ccc(C(=O)OCCCCCCC(C)C)c(C(=O)OCCCCCCC(C)C)c1
not listed: [6] | [12] | [14] | [18]
inactive: all other assays above

CC/C(=C\C(=N/O)C(N)=O)C(C)[N+](=O)[O-] (stereo not given)
not listed: [4] | [6] | [9] | [12] | [14] | [17] | [19] | [20]
inactive: all other assays above

CC(C)(C)C(=O)OCOP(=O)(COCCn1cnc2c(N)ncnc21)OCOC(=O)C(C)(C)C
inactive: [1] | [2] | [3] | [4] | [8] | [9] | [10] | [11] | [13] | [15]
active: [6] 2.11 µM

CCCCOC(=O)/C=C\C(=O)OCCCC
not listed: [6] | [9] | [11] | [12] | [18] | [19] | [20]
inactive: all other assays above

CN(c1nccc(=O)[nH]1)C1CCN(c2nc3ccccc3n2Cc2ccc(F)cc2)CC1
inactive: [1] | [2] | [3] | [4] | [5] | [7] | [8] | [9] | [13] | [15] | [16]

CCCCCCCCCO
not listed: [6] | [7] | [18] | [19] | [20]
inactive: all other assays above

CC(=O)[C@@]1(O)CC[C@H]2[C@@H]3C[C@H](C)C4=CC(=O)CC[C@]4(C)[C@H]3CC[C@@]21C
not listed: [6] | [12] | [14] | [17] | [18] | [19]
inactive: all other assays above

CC1(C)CCC(C)(C)c2cc(NC(=O)c3ccc(C(=O)O)cc3)ccc21
not listed: [6] | [9] | [14] | [18] | [20]
inactive: all other assays above

CC(C)=CCCC(C)CC=O (stereo not given)
not listed: [7] | [9] | [17] | [18] | [19] | [20]
inactive: all other assays above

Cc1cc(O)ccc1N
active: [1] 54.8 µM | [2] 61.4 µM | [6] 21.8 µM
not listed: [9] | [11] | [14] | [15] | [16] | [17] | [18]
inactive: all other assays above

CCCCCc1ccc(N)cc1
not listed: [4] | [6] | [7] | [11] | [12] | [14] | [19]
inactive: all other assays above
